Measured values: ChEMBL document CHEMBL1961873, “Compounds: GSK PKIS; Assays: Nanosyn kinase panel” (2012)

Key:
[1] = target: T1, Ephrin type-B receptor 2 (Homo sapiens) (UniProt P29323); settings: at 1 µM
T1 sequence (whole entry): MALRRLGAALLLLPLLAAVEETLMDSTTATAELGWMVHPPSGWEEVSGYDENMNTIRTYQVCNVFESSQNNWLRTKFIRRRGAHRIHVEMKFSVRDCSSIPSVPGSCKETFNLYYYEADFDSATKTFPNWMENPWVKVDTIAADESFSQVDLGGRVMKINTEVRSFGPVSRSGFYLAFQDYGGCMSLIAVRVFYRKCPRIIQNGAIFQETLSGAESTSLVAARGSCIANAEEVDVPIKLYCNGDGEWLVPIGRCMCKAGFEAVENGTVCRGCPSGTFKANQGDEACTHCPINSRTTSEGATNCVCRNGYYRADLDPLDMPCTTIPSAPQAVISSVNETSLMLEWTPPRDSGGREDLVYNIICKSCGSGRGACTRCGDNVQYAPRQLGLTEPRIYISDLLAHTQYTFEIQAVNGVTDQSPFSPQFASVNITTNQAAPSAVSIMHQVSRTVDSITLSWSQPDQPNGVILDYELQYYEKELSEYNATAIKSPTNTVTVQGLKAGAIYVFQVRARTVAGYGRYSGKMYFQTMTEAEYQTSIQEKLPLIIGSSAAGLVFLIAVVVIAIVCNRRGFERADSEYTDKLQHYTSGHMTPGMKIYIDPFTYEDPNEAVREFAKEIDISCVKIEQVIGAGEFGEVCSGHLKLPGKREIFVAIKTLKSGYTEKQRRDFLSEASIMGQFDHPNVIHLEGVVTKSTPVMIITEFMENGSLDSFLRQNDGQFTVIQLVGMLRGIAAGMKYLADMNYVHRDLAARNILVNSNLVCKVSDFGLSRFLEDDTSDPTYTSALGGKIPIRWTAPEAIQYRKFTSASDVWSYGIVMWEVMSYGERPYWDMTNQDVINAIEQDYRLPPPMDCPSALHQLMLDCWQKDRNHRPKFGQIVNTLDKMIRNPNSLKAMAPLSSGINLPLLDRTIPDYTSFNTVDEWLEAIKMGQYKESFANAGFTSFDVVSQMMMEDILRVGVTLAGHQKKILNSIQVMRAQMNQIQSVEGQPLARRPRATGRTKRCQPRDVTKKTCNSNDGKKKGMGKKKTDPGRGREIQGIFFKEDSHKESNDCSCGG

[2] = target: T2, Ephrin type-B receptor 3 (Homo sapiens) (UniProt P54753); settings: at 0.1 µM
T2 sequence (whole entry): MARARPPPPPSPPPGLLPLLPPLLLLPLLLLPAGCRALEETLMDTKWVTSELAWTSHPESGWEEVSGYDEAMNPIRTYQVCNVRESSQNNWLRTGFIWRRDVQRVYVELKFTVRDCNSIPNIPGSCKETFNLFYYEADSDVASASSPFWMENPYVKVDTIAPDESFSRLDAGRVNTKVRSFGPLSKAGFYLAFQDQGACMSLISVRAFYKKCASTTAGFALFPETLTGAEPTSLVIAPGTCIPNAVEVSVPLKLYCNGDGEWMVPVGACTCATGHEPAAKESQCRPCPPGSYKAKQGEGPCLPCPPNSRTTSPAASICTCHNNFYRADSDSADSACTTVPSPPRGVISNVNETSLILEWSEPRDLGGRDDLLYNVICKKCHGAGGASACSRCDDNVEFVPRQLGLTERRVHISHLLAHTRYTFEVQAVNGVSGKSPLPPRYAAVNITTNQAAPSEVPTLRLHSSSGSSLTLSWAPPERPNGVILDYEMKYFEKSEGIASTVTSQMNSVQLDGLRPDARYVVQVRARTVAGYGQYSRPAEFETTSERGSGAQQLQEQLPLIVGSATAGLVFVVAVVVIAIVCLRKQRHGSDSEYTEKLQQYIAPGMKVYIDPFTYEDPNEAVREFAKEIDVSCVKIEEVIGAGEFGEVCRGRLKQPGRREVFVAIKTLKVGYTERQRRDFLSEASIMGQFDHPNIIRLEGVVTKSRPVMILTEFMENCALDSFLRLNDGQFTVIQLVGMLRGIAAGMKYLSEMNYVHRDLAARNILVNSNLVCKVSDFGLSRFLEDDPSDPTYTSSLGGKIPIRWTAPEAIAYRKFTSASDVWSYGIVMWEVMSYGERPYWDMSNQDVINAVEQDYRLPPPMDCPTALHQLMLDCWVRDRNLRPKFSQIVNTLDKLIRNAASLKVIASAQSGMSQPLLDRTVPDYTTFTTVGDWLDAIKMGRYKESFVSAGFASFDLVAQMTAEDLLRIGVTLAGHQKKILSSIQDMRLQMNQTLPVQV

[3] = target: T2, Ephrin type-B receptor 3 (Homo sapiens); settings: at 1 µM
[4] = target: T3, Ephrin type-B receptor 4 (Homo sapiens) (UniProt P54760); settings: at 0.1 µM
T3 sequence (whole entry): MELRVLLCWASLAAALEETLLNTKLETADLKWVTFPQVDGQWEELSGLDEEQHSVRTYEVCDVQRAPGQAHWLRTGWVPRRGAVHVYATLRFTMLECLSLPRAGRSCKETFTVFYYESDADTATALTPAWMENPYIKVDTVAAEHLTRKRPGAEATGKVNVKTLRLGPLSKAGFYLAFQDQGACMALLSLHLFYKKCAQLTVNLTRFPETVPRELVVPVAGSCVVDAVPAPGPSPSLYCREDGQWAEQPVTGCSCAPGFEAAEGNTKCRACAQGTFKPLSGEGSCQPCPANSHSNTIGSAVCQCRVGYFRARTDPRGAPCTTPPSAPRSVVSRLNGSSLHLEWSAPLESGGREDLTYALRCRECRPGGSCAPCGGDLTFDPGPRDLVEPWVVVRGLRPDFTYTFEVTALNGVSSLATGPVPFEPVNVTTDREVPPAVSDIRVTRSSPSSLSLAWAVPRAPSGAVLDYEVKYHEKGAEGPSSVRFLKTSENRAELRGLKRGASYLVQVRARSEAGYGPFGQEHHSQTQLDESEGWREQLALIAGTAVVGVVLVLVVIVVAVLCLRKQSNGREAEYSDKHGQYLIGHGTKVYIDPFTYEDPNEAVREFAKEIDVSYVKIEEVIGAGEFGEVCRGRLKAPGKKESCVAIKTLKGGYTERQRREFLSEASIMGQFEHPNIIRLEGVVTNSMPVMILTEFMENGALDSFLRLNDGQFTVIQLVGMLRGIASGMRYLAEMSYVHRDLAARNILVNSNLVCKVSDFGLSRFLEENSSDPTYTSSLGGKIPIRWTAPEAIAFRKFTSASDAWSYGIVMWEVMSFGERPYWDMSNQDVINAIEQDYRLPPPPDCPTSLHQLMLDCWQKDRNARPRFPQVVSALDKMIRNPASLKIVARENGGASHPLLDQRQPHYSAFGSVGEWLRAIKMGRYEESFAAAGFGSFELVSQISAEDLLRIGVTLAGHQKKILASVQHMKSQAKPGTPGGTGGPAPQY

[5] = target: T3, Ephrin type-B receptor 4 (Homo sapiens); settings: at 1 µM
[6] = target: Receptor tyrosine-protein kinase erbB-2 (Homo sapiens) (UniProt P04626); settings: at 0.1 µM
Chain of Receptor tyrosine-protein kinase erbB-2 (Homo sapiens) (P04626 whole entry): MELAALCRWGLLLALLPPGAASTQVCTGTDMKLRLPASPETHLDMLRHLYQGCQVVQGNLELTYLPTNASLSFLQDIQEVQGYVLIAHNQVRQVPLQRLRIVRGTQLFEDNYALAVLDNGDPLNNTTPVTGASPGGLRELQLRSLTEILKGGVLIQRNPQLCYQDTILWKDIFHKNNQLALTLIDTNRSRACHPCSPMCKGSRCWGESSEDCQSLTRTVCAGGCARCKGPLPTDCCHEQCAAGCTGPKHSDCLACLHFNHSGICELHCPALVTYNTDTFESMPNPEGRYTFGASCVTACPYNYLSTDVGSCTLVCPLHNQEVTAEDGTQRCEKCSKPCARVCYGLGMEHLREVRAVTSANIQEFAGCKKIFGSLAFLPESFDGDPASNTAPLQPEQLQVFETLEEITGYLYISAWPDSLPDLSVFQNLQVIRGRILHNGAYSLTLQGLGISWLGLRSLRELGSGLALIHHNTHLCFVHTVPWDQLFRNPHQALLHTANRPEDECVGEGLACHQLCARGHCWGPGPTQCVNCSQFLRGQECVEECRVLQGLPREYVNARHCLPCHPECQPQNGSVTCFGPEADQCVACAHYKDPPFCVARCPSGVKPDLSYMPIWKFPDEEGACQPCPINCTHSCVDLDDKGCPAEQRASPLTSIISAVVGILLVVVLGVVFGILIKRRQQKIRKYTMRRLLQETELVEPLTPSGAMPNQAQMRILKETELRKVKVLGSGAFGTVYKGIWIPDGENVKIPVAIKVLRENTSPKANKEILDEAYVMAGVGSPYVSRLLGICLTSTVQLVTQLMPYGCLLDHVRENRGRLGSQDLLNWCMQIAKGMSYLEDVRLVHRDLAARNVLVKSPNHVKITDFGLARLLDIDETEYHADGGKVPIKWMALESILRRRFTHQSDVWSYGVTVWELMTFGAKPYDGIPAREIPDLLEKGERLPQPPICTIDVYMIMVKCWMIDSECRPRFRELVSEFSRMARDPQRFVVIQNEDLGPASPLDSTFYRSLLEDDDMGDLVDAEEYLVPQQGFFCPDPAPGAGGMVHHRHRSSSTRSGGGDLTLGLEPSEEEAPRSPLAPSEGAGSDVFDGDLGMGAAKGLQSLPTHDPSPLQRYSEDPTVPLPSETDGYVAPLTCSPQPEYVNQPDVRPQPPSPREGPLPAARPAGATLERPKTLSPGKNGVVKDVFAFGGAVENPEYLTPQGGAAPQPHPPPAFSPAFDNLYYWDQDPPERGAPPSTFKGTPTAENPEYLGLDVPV

[7] = target: Receptor tyrosine-protein kinase erbB-2 (Homo sapiens) (UniProt P04626); settings: at 1 µM
[8] = target: Receptor tyrosine-protein kinase erbB-4 (Homo sapiens) (UniProt Q15303); settings: at 0.1 µM
Chain of Receptor tyrosine-protein kinase erbB-4 (Homo sapiens) (Q15303 whole entry): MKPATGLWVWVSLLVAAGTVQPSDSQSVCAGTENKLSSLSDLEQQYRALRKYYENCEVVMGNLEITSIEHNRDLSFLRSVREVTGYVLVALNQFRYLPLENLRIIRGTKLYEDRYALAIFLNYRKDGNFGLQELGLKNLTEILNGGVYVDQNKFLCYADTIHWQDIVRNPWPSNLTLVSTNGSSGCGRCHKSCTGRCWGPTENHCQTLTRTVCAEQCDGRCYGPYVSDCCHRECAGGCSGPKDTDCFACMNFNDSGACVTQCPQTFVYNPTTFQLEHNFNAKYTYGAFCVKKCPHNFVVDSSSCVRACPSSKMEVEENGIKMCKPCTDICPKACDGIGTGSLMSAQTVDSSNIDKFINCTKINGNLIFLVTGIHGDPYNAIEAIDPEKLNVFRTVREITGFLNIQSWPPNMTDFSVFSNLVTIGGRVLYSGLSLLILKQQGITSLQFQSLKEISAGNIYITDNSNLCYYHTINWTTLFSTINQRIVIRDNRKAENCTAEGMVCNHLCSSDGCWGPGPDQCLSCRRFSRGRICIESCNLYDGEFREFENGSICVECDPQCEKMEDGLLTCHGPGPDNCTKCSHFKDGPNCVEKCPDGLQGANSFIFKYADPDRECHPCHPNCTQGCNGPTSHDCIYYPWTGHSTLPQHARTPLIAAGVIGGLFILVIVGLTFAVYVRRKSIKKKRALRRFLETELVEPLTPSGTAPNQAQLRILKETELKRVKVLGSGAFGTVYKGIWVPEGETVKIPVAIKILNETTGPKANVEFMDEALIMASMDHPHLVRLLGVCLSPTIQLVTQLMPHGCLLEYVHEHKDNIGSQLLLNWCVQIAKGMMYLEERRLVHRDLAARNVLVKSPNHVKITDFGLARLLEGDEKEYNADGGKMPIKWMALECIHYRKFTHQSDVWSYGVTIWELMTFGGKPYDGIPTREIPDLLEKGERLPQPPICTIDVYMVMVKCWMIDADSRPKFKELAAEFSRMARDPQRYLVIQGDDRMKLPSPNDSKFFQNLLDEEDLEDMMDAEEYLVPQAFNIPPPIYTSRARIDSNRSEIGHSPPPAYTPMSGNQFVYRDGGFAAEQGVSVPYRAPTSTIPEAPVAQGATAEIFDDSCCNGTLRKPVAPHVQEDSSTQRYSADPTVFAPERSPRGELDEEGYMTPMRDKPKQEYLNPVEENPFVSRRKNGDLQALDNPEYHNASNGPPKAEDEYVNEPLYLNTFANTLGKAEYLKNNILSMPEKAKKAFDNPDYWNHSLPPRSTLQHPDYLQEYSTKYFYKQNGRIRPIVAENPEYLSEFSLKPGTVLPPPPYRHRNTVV

[9] = target: Receptor tyrosine-protein kinase erbB-4 (Homo sapiens) (UniProt Q15303); settings: at 1 µM
[10] = target: Tyrosine-protein kinase Fer (Homo sapiens) (UniProt P16591); settings: at 0.1 µM
Chain of Tyrosine-protein kinase Fer (Homo sapiens) (P16591 whole entry, looked up): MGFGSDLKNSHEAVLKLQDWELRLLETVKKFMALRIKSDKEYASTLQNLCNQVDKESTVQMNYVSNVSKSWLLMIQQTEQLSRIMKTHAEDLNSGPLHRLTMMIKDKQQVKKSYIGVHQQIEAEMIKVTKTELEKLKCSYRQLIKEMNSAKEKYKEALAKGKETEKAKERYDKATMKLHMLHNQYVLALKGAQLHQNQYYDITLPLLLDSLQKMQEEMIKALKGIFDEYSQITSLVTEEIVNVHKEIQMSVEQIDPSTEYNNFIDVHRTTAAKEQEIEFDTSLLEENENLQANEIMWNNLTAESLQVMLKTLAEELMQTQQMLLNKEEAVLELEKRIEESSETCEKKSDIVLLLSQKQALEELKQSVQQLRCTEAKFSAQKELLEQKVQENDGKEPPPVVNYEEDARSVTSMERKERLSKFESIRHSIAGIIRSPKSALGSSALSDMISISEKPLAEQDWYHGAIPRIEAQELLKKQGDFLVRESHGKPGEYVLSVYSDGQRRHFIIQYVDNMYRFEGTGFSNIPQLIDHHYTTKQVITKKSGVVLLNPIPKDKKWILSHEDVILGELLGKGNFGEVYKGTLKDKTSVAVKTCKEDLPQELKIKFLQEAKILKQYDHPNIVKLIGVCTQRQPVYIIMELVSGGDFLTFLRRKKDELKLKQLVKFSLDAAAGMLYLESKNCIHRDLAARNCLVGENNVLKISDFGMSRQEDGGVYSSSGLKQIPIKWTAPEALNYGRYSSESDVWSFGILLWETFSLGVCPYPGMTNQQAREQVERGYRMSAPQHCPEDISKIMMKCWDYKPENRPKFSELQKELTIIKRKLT

[11] = target: Tyrosine-protein kinase Fer (Homo sapiens) (UniProt P16591); settings: at 1 µM
[12] = target: Tyrosine-protein kinase Fes/Fps (Homo sapiens) (UniProt P07332); settings: at 0.1 µM
[13] = target: Tyrosine-protein kinase Fes/Fps (Homo sapiens) (UniProt P07332); settings: at 1 µM
[14] = target: Fibroblast growth factor receptor 1 (Homo sapiens) (UniProt P11362); settings: at 0.1 µM
[15] = target: Fibroblast growth factor receptor 1 (Homo sapiens) (UniProt P11362); settings: at 1 µM
[16] = target: Fibroblast growth factor receptor 2 (Homo sapiens) (UniProt P21802); settings: at 0.1 µM
[17] = target: Fibroblast growth factor receptor 2 (Homo sapiens) (UniProt P21802); settings: at 1 µM
[18] = target: Fibroblast growth factor receptor 3 (Homo sapiens) (UniProt P22607); settings: at 0.1 µM
Chain of Fibroblast growth factor receptor 3 (Homo sapiens) (P22607 23-806 limits assumed): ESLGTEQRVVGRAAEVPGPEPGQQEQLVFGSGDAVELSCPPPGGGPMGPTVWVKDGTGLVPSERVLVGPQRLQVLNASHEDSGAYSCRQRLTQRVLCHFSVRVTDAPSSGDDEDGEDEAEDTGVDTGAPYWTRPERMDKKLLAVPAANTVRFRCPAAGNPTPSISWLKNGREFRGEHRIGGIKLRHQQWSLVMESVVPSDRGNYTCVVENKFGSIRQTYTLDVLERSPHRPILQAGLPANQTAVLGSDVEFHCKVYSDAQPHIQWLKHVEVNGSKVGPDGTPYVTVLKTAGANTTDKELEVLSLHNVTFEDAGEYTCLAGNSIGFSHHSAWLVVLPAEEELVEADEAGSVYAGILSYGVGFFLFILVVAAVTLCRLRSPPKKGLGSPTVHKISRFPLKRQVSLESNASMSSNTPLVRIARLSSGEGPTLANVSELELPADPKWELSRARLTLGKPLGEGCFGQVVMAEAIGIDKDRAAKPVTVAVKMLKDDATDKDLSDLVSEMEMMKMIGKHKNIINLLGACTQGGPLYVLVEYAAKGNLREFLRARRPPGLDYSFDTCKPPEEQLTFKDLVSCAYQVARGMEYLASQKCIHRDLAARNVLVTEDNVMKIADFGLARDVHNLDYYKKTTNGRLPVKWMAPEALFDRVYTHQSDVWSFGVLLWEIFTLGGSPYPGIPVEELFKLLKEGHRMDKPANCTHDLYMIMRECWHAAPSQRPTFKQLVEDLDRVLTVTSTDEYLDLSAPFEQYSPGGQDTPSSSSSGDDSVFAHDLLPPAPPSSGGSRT

[19] = target: Fibroblast growth factor receptor 3 (Homo sapiens) (UniProt P22607); settings: at 1 µM
[20] = target: Fibroblast growth factor receptor 4 (Homo sapiens) (UniProt P22455); settings: at 0.1 µM;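 further: values are mean percent inhibition of FGFR4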
Chain of Fibroblast growth factor receptor 4 (Homo sapiens) (P22455 22-802 limits assumed): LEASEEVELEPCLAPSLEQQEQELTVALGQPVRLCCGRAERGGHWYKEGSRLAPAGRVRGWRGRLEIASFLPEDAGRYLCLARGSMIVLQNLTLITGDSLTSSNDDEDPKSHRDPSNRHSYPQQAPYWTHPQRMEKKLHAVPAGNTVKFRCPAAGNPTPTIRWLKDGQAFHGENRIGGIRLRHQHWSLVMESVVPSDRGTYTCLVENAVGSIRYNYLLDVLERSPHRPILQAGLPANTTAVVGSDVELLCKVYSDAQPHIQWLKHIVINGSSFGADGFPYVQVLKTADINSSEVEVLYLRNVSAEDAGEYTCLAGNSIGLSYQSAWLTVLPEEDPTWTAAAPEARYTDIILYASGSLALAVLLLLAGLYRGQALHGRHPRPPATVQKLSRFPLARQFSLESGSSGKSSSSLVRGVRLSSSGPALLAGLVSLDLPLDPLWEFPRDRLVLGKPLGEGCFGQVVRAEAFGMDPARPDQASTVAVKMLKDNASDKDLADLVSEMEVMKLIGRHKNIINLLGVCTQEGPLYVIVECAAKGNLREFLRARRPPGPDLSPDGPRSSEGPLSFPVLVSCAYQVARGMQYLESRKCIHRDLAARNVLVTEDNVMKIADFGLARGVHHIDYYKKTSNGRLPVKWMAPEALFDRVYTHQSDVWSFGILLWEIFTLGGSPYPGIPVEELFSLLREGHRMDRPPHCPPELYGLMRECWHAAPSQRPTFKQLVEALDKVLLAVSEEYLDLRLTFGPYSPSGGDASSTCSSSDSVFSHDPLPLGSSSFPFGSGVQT

SMILES | inhibition [1] [%] | inhibition [2] [%] | inhibition [3] [%] | inhibition [4] [%] | inhibition [5] [%] | inhibition [6] [%] | inhibition [7] [%] | inhibition [8] [%] | inhibition [9] [%] | inhibition [10] [%] | inhibition [11] [%] | inhibition [12] [%] | inhibition [13] [%] | inhibition [14] [%] | inhibition [15] [%] | inhibition [16] [%] | inhibition [17] [%] | inhibition [18] [%] | inhibition [19] [%] | inhibition [20] [%]
O=C1NC(=O)C(c2cccc(Cl)c2)=C1Nc1ccc(Cl)c(C(=O)O)c1 | 3.04 | 10.6 | 4.29 | 0.79 | 0.05 | 2.66 | 1.74 | 7.3 | 10 | 3.46 | 2.51 | 2.13 | 2.52 | 3.46 | 16.2 | 8.43 | 20.6 | 6.79 | 24.8 | -1.89
O=C(Nc1n[nH]c2nc(-c3ccco3)ccc12)C1CC1 | 12.7 | 3.53 | 2.4 | 0.45 | 4.02 | 0.39 | 0.71 | 2.93 | 2 | 0.52 | 2.89 | 1.02 | 1.51 | 2.13 | 2.39 | -0.33 | 5.26 | 1.13 | 3.83 | 2.11
Fc1ccc(-c2ncn(CCCN3CCOCC3)c2-c2ccncc2)cc1 | -5.28 | 2.51 | -2.79 | 0.93 | -0.14 | -0.2 | -6.58 | 4.44 | 4.14 | 0.26 | -1.08 | -0.1 | -0.6 | 0.01 | -2.73 | -1.34 | 2.45 | 0.86 | 2.18 | -3
O=C1Nc2ccccc2/C1=C/Nc1ccc(-n2cncn2)cc1 | 8.52 | 4.57 | 2.77 | 2.19 | 2.59 | 3.17 | 9.83 | 9.69 | 12.5 | 3.94 | 11.2 | 2.67 | 2.63 | 2.75 | 9.98 | 5.38 | 24.9 | 7.96 | 22 | –
COc1cccc(/C=N/Nc2ncnc3c2cnn3-c2cccc(OC)c2)c1 | 5.8 | 1.82 | 3.68 | 0.66 | 1.2 | 0.2 | 5.67 | 5.57 | 10 | -0.09 | 3.78 | 3.43 | 3.25 | 4.2 | 2.4 | 5.34 | 6.12 | 4.59 | 5.11 | 2.44
COc1cccc(-n2cnc3c(N/N=C/c4ccncc4)ncnc32)c1 | 16.2 | -8.69 | -4.51 | -2.1 | 0.65 | 0.94 | 7.49 | -3.73 | 2.45 | 4.18 | 4.82 | -0.04 | -1.27 | -7.19 | -2.61 | -3.25 | 10.7 | -3.58 | 3.63 | -4.06
CNC(=O)c1cncc(/C=C/c2c(C)cccc2C)c1 | 65.9 | -1 | 2.29 | 7.98 | 45.7 | -0.21 | 1.84 | -1.45 | 2.45 | 1.13 | 3.37 | -0.51 | -0.68 | -3.96 | -3.96 | -3.46 | -2.09 | -2.67 | -3.86 | -4.63
